# Most compounds without a hit are left out; they make up all but 6.4% or so of the library.
# Gal4-VP16 FLuc: Gal4-VP16 reporter inhibition counter-screen | Drosophila S2 Gal4-VP16 UAS-luciferase, luminescence, 20 h | Potency, µM (series often up to 53.6 µM), inactives show at the highest dose activity, negative = inhibition, actives largely listed as inhibitors | 310,000 tested, 3.5% active | AID 2546;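 note: Gal4-VP16 expression switched on by copper sulfate through the metallothionein promoter; nearly all actives have a fitted effect of over 50% in size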
# RORg inh: inhibitors of mouse ROR gamma transcriptional activity. P51450. Drosophila S2 Gal4-RORgamma UAS-luciferase reporter, 20 h. Potency, µM (highest dose often 53.6 µM), inactives show at the top dose activity change, negative = inhibition, most hits filed as inhibitors. 310,000 tested, 5.4% active; note: nearly all actives have a fitted effect of over 60% in size
# Target sequence (P51450 whole entry, looked up, the tested form may be a part): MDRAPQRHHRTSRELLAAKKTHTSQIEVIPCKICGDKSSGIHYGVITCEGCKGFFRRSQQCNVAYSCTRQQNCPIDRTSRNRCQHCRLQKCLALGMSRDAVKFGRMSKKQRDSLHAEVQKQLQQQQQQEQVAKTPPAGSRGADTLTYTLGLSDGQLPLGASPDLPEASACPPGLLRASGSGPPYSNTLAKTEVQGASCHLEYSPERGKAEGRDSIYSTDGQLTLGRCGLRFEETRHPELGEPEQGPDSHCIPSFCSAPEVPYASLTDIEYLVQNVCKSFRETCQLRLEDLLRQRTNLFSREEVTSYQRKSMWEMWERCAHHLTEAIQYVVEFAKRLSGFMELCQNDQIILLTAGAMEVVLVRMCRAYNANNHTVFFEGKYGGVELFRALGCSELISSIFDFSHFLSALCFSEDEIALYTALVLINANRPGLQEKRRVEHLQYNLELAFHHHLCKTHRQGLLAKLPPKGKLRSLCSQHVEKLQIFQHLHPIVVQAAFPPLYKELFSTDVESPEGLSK
#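 Schneider cells (Drosophila), stable Gal4 DBD–ROR gamma + UAS-luc; 1 hr cmpd preincubation; Cu2+ induction 700 uM final; 20 hr ambient; luminescence.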
# Luc counter: counter-screen: inhibitors of Kinase-Glo firefly luciferase; Q27757; Kinase-Glo luciferase, ATP luminescence, 8 min; Potency, µM (doses to about 38.3 µM), for the others: top-dose activity change, negative = inhibition, hits mostly inhibitors; 200,000 tested, 0.28% active; AID 1379; note: nearly all actives have a fitted effect of over 60% in size
#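 Substrate mix (final 50 mM imidazole pH 7.2, 50 mM KCl, 7 mM MgCl2, 10 uM ATP, 0.01% Tween 20, 0.05% BSA) plus pin-tool compound, then Kinase-Glo detection mix; 8 min ambient, luminescence read.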
# The depositor's hits bear a star; ? = inconclusive; . = no result shown; [ ] = dose if it differs, or a comment. Calls come from the whole dose curve; as a rule, active = well fitted curve in the direction sought with a large enough effect; inconclusive = small, poorly fitted or top-dose-only effect, or another doubt; inactive = no such curve, though single readings can be large; an effect the other way counts as inactive or inconclusive. % is set by controls: 0 for no effect and ±100 for the full control effect; potency is the fitted concentration of half-maximal effect.
SMILES,Gal4-VP16 FLuc,RORg inh,Luc counter
O=C(O)CSCC(=O)Nc1ccc(C2CCCCC2)cc1,3.2µM*,2.2µM*,4%
COc1ccccc1CN=Cc1[nH]c2ccc(Br)c(Cl)c2c1O,11µM*,-101%,-7%
Cc1cc(C)cc(OCC(O)CN2CC(C)OC(C)C2)c1 (centres undefined),0%,-1%,.
COc1ccc(CCC(=O)N2CCN(c3ccc([N+](=O)[O-])cc3)CC2)cc1OC,-3%,25%,.
CSc1cccc(NS(=O)(=O)c2ccc3c(c2)CCN3C(C)=O)c1,4.5µM*,?,.
O=C(N/N=C/c1cccs1)c1cc(-c2ccc(Cl)s2)[nH]n1,7.9µM*,10µM*,.
CCCN(CCC)CCNC(=O)CN1C(=O)COc2ccc(S(=O)(=O)N3CCOCC3)cc21,0%,-7%,.
COc1cc(C2C(N3C(=O)c4ccccc4C3=O)C(=O)N2c2cccc(C)c2)cc(OC)c1OC (centres undefined),-3%,-11%,-2%
COc1ccc(/C=C2\N=C(SC)N(c3ccccc3OC)C2=O)cc1,2%,?,-1%
Cc1cccnc1NC(=O)c1ccc([N+](=O)[O-])o1,-23%,-37%,.
Cc1ccc(C(=O)/C=C/C(=O)O)cc1,7.9µM*,11µM*,2%
CCCCCN1CSC(=S)N(Cc2ccccc2)C1,18µM*,10µM*,2%
CC(C)c1ccccc1-n1c(-c2cccnc2)n[nH]c1=S,-28%,?,-1%
FC(F)Oc1ccc(NC(=S)NCc2cccnc2)cc1,-18%,17%,7%
CC(C)CNC(=O)C(=O)NCC1OCCCN1S(=O)(=O)c1cccs1 (centres undefined),-1%,-14%,.
CCN(CC)c1ccc(C(=O)OCc2c(C)noc2C)cc1,-8%,30%,-2%
CCc1ccc2oc(-c3cc(N=Cc4cccc(OC)c4O)ccc3O)nc2c1,?,11µM*,-8%
O=c1c(-c2nnc(SCc3ccc(Cl)cc3Cl)o2)cccn1Cc1ccccc1,-8%,?,-3%
Cc1ncc(CO)c(/C=N/NC(=O)c2cc(Br)ccc2O)c1O,-8%,-42%,1%
COc1ccc(-c2noc(-c3ccc(Cl)cc3[N+](=O)[O-])n2)cc1OC,-2%,33%,-2%
CCC1=C2CC[C@H]3C(=O)N(c4ccccc4)C(=O)[C@H]3[C@H]2[C@@]2(C)C(=O)N(Cc3ccccc3)C(=O)N2C1=O,-12%,-3%,-8%
S=c1[nH]nc(COc2ccc(Cl)cc2)n1-c1ccc(Cl)cc1,?,5.6µM*,.
O=C(CN(C(=O)CNS(=O)(=O)c1ccccc1)c1ccc(F)cc1)NCc1ccco1,-19%,10%,.
O=C(CNC(=O)Cc1ccccc1)NCc1cccc(C(F)(F)F)c1,-10%,7%,.
CCS(=O)(=O)N1CCC(C(=O)NCc2ccc(OC)cc2)CC1,-4%,9%,1%
SMILES,Gal4-VP16 FLuc,RORg inh,Luc counter
COCCNc1nc2c(c(=O)n(C)c(=O)n2C)n1Cc1cccc(C)c1,10µM*,?,-1%
CCn1c(=O)cc(OCC(=O)NCCCN2CCCC2=O)c2ccccc21,-11%,-42%,.
COc1ccc(N=C2S/C(=C\c3ccc(N4CCOCC4)o3)C(=O)N2CCc2c[nH]c3ccccc23)cc1,5µM*,6.3µM*,-9%
COc1ccc(-c2cc(-c3c(O)c(OC)c4occc4c3OC)[nH]n2)cc1,?,?,0%
C=CCn1c(-c2cccn(Cc3ccccc3)c2=O)n[nH]c1=S,-29%,11µM*,-3%
[C-]#[N+]/C(C#N)=C\c1cc(C(C)(C)C)c(O)c(C(C)(C)C)c1,8.9µM*,0.2µM*,2%
O=C(Nc1nc(-c2ccccn2)cs1)C1CC(=O)N(c2ccc3c(c2)OCCO3)C1 (centres undefined),?,10µM*,-5%
CCOc1ccc(N(C(=O)c2ccc(S(=O)(=O)N3CCCC3)cc2)C2C=CS(=O)(=O)C2)cc1 (centres undefined),-2%,1%,.
CC(C)C(=O)Nc1cccc(-c2cn3ccccc3n2)c1,-12%,-36%,-2%
CCN(CC)CCNC(=O)C(Oc1ccccc1)Oc1ccccc1,-4%,-6%,.
O=C(N/N=C\c1ccc(F)cc1)c1ccc(F)cc1,-6%,-19%,-5%
CCOc1ccc2nc(NC(=O)CSc3cn[nH]n3)sc2c1,-11%,-1%,.
Cc1ccc(-n2c(C)cc(C(=O)COC(=O)c3ccc[nH]c3=O)c2C)cc1C,0.02µM*,-38%,-5%
CCN(CC)CCOc1ccc(-c2nc3cc(Cl)ccc3s2)cc1,0%,7%,.
CC(NC(=S)NCCN1CCOCC1)C12CC3CC(CC(C3)C1)C2 (centres undefined),-14%[10 µM],5µM*,2%
Cc1c(/C=N/NC(=O)COc2ccccc2[N+](=O)[O-])c2ccccc2n1C,-6%,8%,-3%
O=C(c1ccc(CS(=O)(=O)Cc2ccccc2)cc1)N1CCCCC1,-3%,22%,.
O=C(NNc1cc(N2CCOCC2)nc(N2CCOCC2)n1)C12CC3CC(CC(C3)C1)C2,-4%,-6%,4%
CCc1ccc(CN(C)Cc2nc(COc3ccccc3)no2)nc1,6%,13µM*,-3%
CCN1/C(=C2\SC(=S)N(Cc3ccccc3)C2=O)Sc2ccccc21,-2%,1%,-1%
O=C(N/N=C\c1ccc(Sc2ccccn2)o1)c1cccc(F)c1,-15%,10µM*,-3%
C=C(C(C)=O)C(O)c1ccc(C(F)(F)F)cc1 (centres undefined),3%,5%,2%
COc1ccc(C2=NS(=O)(=O)N(C)C(C(=O)NCc3ccccn3)=C2)cc1OC,-3%,-19%,.
CC(C)CNC(=S)NC(=O)c1ccc(F)cc1,?,7.9µM*,2%
CCOC(=O)Cc1csc(NC(=O)c2ccncc2)n1,-10%,15%,-8%
SMILES,Gal4-VP16 FLuc,RORg inh,Luc counter
Cn1cccc1CNC(=S)Nc1ccccc1F,1%,13µM*,1%
NC(=O)c1ccccc1N/C=C/C(=O)c1ccc(F)cc1,?,0.56µM*,7.9µM*
CC(C)CNC(=O)c1cccc(NC(=O)CSc2ccc(Cl)cc2)c1,-15%,14%,1%
COC(=O)c1ccc(C(=O)OC)c(NC(=O)CSc2cccc[n+]2[O-])c1,3.5µM*,5µM*,-1%
COc1cccc(NC(=S)Nc2cc(C)cc(C)n2)c1,?,1.3µM*,.
O=C(CSC1CC(=O)N(CCc2ccccc2)C1=O)Nc1ccc(Br)cc1 (centres undefined),-12%,-1%,0%
COc1cccc(-c2coc3ccc(Br)cc3c2=O)c1,-14%,-28%,1%
COc1ccc(Nc2ncnc3sccc23)cc1OC,-22%,-6%,.
CCN(CC)c1ccc(/C=N/NC(=O)C(O)c2ccccc2)cc1 (centres undefined),3%,-2%,-1%
CCS(=O)(=O)N1CCN(S(=O)(=O)c2ccc3c(c2)OCCO3)CC1,-11%,-41%,.

# Screens deposited in PubChem by National Center for Advancing Translational Sciences (NCATS).
